# Experimental data: PubChem BioAssay (NCI)
# This is part of a sample that, as a whole, favours compounds with a hit. Of some 79,000 tested, about 15% had one in any assay. Unmarked numbers belong to inactive results. Activity calls are given as the source filed them. No stated cut-off is given here; in the data, active means growth inhibition above about 70%; inactive means the rest.
# How the values were obtained:
# [1] = NCI Yeast Anticancer Drug Screen. Data for the rad50 strain (AID 155);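 further: 0% = growth of vehicle-only cultures of the same strain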; settings: S. cerevisiae rad50 strain growth inhibition, stronger effect = higher value
# Outline: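 DNA repair mutant yeast, compound exposure, growth read-out; inhibition is taken relative to vehicle.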
# [2] = NCI Yeast Anticancer Drug Screen. Data for the mec2-1 strain (AID 157); settings: S. cerevisiae mec2-1 strain, stronger effect = higher value
# Outline: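 Growth inhibition is read against vehicle-treated controls after compound exposure of the mec2-1 yeast strain, which is defective in DNA damage repair or cell cycle control.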
# [3] = NCI Yeast Anticancer Drug Screen. Data for the sgs1 mgt1 strain (AID 161);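 further: 0% = growth of cultures given vehicle only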; settings: S. cerevisiae sgs1 mgt1 strain, stronger effect = higher value
# Outline: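 Growth of a repair-deficient yeast mutant was monitored after compound treatment and expressed as inhibition relative to vehicle-treated cultures.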
# [4] = NCI Yeast Anticancer Drug Screen. Data for the cln2 rad14 strain (AID 165);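 further: 0% = growth equal to vehicle treated cultures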; settings: S. cerevisiae cln2 rad14 strain, stronger effect = higher value
# Outline: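 Growth inhibition, relative to vehicle-treated controls, is the read-out. The test organism is a yeast strain with defined genetic alterations, cln2 rad14.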
# [5] = NCI Yeast Anticancer Drug Screen. Data for the bub3 strain (AID 167); settings: S. cerevisiae bub3 mutant strain, stronger effect = higher value
# Outline: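 In this screen, a yeast mutant lacking normal mitotic checkpoint function is challenged with compound. Relative growth versus vehicle gives the inhibition value.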
# [6] = NCI Yeast Anticancer Drug Screen. Data for the mlh1 rad18 strain (AID 175); settings: S. cerevisiae mlh1 rad18 strain growth inhibition, stronger effect = higher value
# Outline: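 Cells of a genetically altered yeast strain, deficient in DNA damage repair, were treated with compound. Their growth was then compared with that of vehicle-treated cultures to give inhibition.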
# [7] = at 5.0 µM (retest, dose inferred, filed as 0.5)
# [8] = at 50.0 µM (retest, dose inferred, filed as 5.0)
SMILES,"growth inhibition [1, 7] [%]","growth inhibition [1, 8]",growth inhibition ([1]; at 50.0 µM),"growth inhibition [2, 7] [%]","growth inhibition [2, 8]",growth inhibition ([2]; at 50.0 µM),"growth inhibition [3, 7] [%]","growth inhibition [3, 8]",growth inhibition ([3]; at 50.0 µM),"growth inhibition [4, 7]","growth inhibition [4, 8]",growth inhibition ([4]; at 50.0 µM),"growth inhibition [5, 7] [%]","growth inhibition [5, 8]",growth inhibition ([5]; at 50.0 µM),"growth inhibition [6, 7] [%]","growth inhibition [6, 8]",growth inhibition ([6]; at 50.0 µM)
O=C(/C=C/c1ccccc1)NOC(=O)/C=C/c1ccccc1,42,93% (active),97.5% (active),34,95% (active),99.2% (active),66,94% (active),98.9% (active),25%,91% (active),98.5% (active),34,92% (active),99% (active),42,93% (active),98.5% (active)
Nc1ccccc1CC(c1c[nH]c2ccccc12)c1c[nH]c2ccccc12,4,7%,94% (active),1,17%,95% (active),1,10%,94.4% (active),93% (active),-7%,90.5% (active),2,26%,93% (active),4,27%,93.8% (active)
COc1ccc(C2=C(Cl)C(=O)N(c3ccc(Cl)cc3)C(=O)C2(Cl)Cl)cc1,12,95% (active),93.2% (active),3,97% (active),98.2% (active),13,96% (active),97.1% (active),-10%,91% (active),63%,-3,95% (active),93.2% (active),9,94% (active),96% (active)
COc1ccc2ccc(OC)c(C=O)c2c1,-158,-119%,97.5% (active),-50,-111%,10.2%,-65,-60%,-1%,-63%,-58%,-28.2%,-67,-74%,-25.6%,-144,-107%,63.5%
CCCNC(=O)C(=O)NNc1ccccc1,7,64%,66.8%,6,62%,59.1%,10,55%,57%,11%,79% (active),73.5% (active),-2,95% (active),70.7% (active),14,95% (active),90.1% (active)
COC(=O)c1ccccc1C(=O)c1cc(OC)c2c(c1OC)CCCC2,-2,59%,90.8% (active),0,64%,94.5% (active),5,63%,75.5% (active),-69%,23%,47.6%,3,-45%,77% (active),3,24%,82.9% (active)
Fc1ccc2[nH]ccc2c1,9,41%,55.5%,-22,13%,28.8%,5,19%,60.6%,9%,47%,34.4%,2,62%,62.3%,-19,44%,49.3%
Oc1ccc(O)c2c1CC=C(Cl)C2,10,48%,52.4%,12,57%,52.9%,13,55%,33%,-1%,86% (active),24.9%,26,83% (active),56.5%,17,75% (active),59.8%
Oc1ccc(N(Cc2ccccc2)Cc2ccccc2)cc1,4,47%,98.2% (active),4,58%,97.9% (active),6,40%,98.4% (active),0%,93% (active),97.7% (active),7,89% (active),97.6% (active),6,69%,97.3% (active)
